Assay [1] can be described thus: A CellTox Green Cytotoxicity Assay to monitor cytotoxicity in HEK293 cells - 24 hour (AID 1224875). Further: series mostly up to about 77 µM; on the % scale 0 is the no-effect control and ±100 the full control effect; nearly all actives have a fitted effect of over 45% in size. Put shortly:
(§1)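 Each value comes from one timepoint of a single continuous run in which HEK293 cells with CellTox Green were exposed to compound for up to 40 h at 37 C, dye fluorescence rising with cell death.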

Assay [2] is described as follows: qHTS RealTime-Glo MT Cell Viability Assay in HepG2 cells - 32 hour (AID 1224877). Further: nearly all actives have a fitted effect of over 55% in size. Further: potency means the concentration at half of the fitted maximal effect. On activity change, negative = cytotoxic: on the % scale 0 is the no-effect control and ±100 the full control effect. A digest of the protocol: (§2)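 HepG2 cells (600/well) were dispensed with RealTime-Glo reagents, incubated 5 h at 37 °C, then treated with compounds in DMSO for up to 40 h. Nonlytic NanoLuc luminescence reflecting viable cells was read at each stated time point.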
A short description of assay [3]: A CellTox Green Cytotoxicity Assay to monitor cytotoxicity in HepG2 cells - 24 hour (AID 1224878). Further: nearly all actives have a fitted effect of over 45% in size. Further: potency means the concentration at half of the fitted maximal effect. A digest of the protocol:
(§3)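 Continuous culture of HepG2 cells with a membrane-impermeant DNA dye; rising fluorescence marks dead cells. Compound exposure lasted up to 40 h at 37 C, with reads every 8 h from 0 h.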

A short description of assay [4]: A CellTox Green Cytotoxicity Assay to monitor cytotoxicity in HepG2 cells - 40 hour (AID 1224879). Further: potency means the concentration at half of the fitted maximal effect; nearly all actives have a fitted effect of over 40% in size. A digest of the protocol:
as §3

The nature of assay [5]: A CellTox Green Cytotoxicity Assay to monitor cytotoxicity in HEK293 cells - 32 hour (AID 1224881). Further: nearly all actives have a fitted effect of over 40% in size. Further: potency means the concentration at half of the fitted maximal effect. On cytotoxicity increase: on the % scale 0 is the no-effect control and ±100 the full control effect. A digest of the protocol:
as §1

Assay [6] can be described thus: A CellTox Green Cytotoxicity Assay to monitor cytotoxicity in HepG2 cells - 0 hour (AID 1224882). Further: on the % scale 0 is the no-effect control and ±100 the full control effect; nearly all actives have a fitted effect of over 35% in size. Put shortly:
as §3

Assay [7] is described as follows: A CellTox Green Cytotoxicity Assay to monitor cytotoxicity in HepG2 cells - 32 hour (AID 1224883). Further: nearly all actives have a fitted effect of over 50% in size. Further: potency means the concentration at half of the fitted maximal effect. Put shortly: as §3
Assay [8] is described as follows: A CellTox Green Cytotoxicity Assay to monitor cytotoxicity in HEK293 cells - 8 hour (AID 1224884). Further: on the % scale 0 is the no-effect control and ±100 the full control effect; nearly all actives have a fitted effect of over 35% in size. A digest of the protocol: as §1
Assay [9] is described as follows: qHTS RealTime-Glo MT Cell Viability Assay in HepG2 cells - 16 hour (AID 1224885). Further: nearly all actives have a fitted effect of over 50% in size. Further: potency means the concentration at half of the fitted maximal effect. On activity change, negative = cytotoxic: on the % scale 0 is the no-effect control and ±100 the full control effect. Put shortly:
as §2
(qHTS replaces the single test concentration by a dilution series.)

Assay [10] in a line: qHTS RealTime-Glo MT Cell Viability Assay in HEK293 cells - 8 hour (AID 1224887). Further: nearly all actives have a fitted effect of over 50% in size. Further: potency means the concentration at half of the fitted maximal effect. On activity change, negative = cytotoxicity: top concentration of the series differs between compounds; on the % scale 0 is the no-effect control and ±100 the full control effect. Put shortly: (§4)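 qHTS format; HEK293 cells with NanoLuc/prosubstrate reagent, 37 C/5% CO2 for 5 h pre-dosing; compounds 23 nL in DMSO; luminescence at each time point reflects viable cells.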
Assay [11] in a line: A CellTox Green Cytotoxicity Assay to monitor cytotoxicity in HEK293 cells - 16 hour (AID 1224888). Further: on the % scale 0 is the no-effect control and ±100 the full control effect; nearly all actives have a fitted effect of over 35% in size. A digest of the protocol: as §1
Assay [12] is described as follows: qHTS RealTime-Glo MT Cell Viability Assay in HepG2 cells - 0 hour (AID 1224889). Further: on the % scale 0 is the no-effect control and ±100 the full control effect; nearly all actives have a fitted effect of over 50% in size. Put shortly:
as §2

Assay [13] is described as follows: A CellTox Green Cytotoxicity Assay to monitor cytotoxicity in HepG2 cells - 8 hour (AID 1224890). Further: on the % scale 0 is the no-effect control and ±100 the full control effect; nearly all actives have a fitted effect of over 45% in size. Put shortly: as §3
The nature of assay [14]: qHTS assay to identify small molecule antagonists of the estrogen receptor alpha (ER-alpha) signaling pathway using the BG1 cell line in the presence of 0.1 nM 17-beta-estradiol - cell viability counter screen (AID 1259241). Further: nearly all actives have a fitted effect of over 40% in size. Further: potency means the concentration at half of the fitted maximal effect. Put shortly: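 VM7Luc4E2 cells (endogenous ER-alpha, 4×ERE-luciferase), hormone-starved 5 days in charcoal-stripped FBS, were treated with compounds plus 0.1 nM 17beta-estradiol for 22 hr at 37C; viability read in same wells as CellTiter-Fluor live-cell protease fluorescence.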

Assay [15] in a line: qHTS assay to identify small molecule antagonists of the androgen receptor (AR) signaling pathway using the MDA cell line in the presence of 0.5 nM R1881 - cell viability counter screen (AID 1259242). Further: nearly all actives have a fitted effect of over 45% in size. Further: potency means the concentration at half of the fitted maximal effect. A digest of the protocol:
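Fluorescence from CellTiter-Fluor, which reports protease activity of live cells, was read 30 min after reagent addition to MDA-kb2 cells that had been incubated 16 hr with compound and 0.5 nM R1881.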

The nature of assay [16]: qHTS RealTime-Glo MT Cell Viability Assay in HEK293 cells - 40 hour (AID 1224874). Further: nearly all actives have a fitted effect of over 50% in size. Further: potency means the concentration at half of the fitted maximal effect. The following applies: RealTime-Glo luminescence; max response: stronger effect = lower value. Put shortly: as §4
The nature of assay [17]: A CellTox Green Cytotoxicity Assay to monitor cytotoxicity in HepG2 cells - 16 hour (AID 1224876). Further: nearly all actives have a fitted effect of over 45% in size. Further: potency means the concentration at half of the fitted maximal effect. Put shortly:
as §3

A short description of assay [18]: qHTS RealTime-Glo MT Cell Viability Assay in HEK293 cells - 24 hour (AID 1224886). Further: nearly all actives have a fitted effect of over 50% in size. Further: potency means the concentration at half of the fitted maximal effect. A digest of the protocol:
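HEK293 cells seeded with NanoLuc/prosubstrate reagent, rested 5 h at 37 C, then dosed and kept at 37 C up to 40 h. Nonlytic real-time luminescence from viable cells read at 0, 8, 16, 24, 32 and 40 h.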

A short description of assay [19]: qHTS RealTime-Glo MT Cell Viability Assay in HEK293 cells - 0 hour (AID 1224880). A digest of the protocol:
as §4

Values without a mark were called inactive. Results filed as inconclusive are left out. Active and inactive are the calls of the source. The call rests on the fitted dose curve; in most records, active means well fitted curve in the direction sought with a large enough effect in the repeat runs; inconclusive means weak or mixed curves; inactive means no such curve, though single readings can be large; an effect the other way counts as inactive or inconclusive.

`CCN(CC)CCCN(c1ccccc1)C1Cc2ccccc2C1`: the Potency result in assay [1], in assay [2], in assay [5], in [6], in [8] and in assay [9] was “inactive” in each case. In addition, the Potency entry in assay [10], in assay [11], in assay [12], in assay [13], in assay [14] and in assay [15] was “inactive” each time. In addition, the Potency in assay [3], in [4] and in assay [7] was 23.9 µM (active) throughout.

Turning to `CNCC[C@H](Oc1cccc2ccccc12)c1cccs1`, the Potency in [16] is 23.9 µM (active); in assay [17] it was 23.9 µM (active); in assay [2], 21.3 µM (active); in assay [3], 21.3 µM (active); in [4], 19 µM (active); in assay [7] it was 19 µM (active). In addition, the Potency in assay [9] is 23.9 µM (active); in [18], 23.9 µM (active); in assay [15] it was 26.6 µM (active). The Potency entry in assay [14] was “inactive”.

Turning to `C=CC(=O)OCCOCC(CC)(COCCOC(=O)C=C)COCCOC(=O)C=C`, the Potency in [16] was 14.4 µM (active); in [2] it was 28.7 µM (active); in assay [4], 25.6 µM (active); in [7], 25.6 µM (active); in [18] it was 16.1 µM (active); in [14], 14.3 µM (active). The Potency entry in assay [17], in assay [19], in [6], in [8], in [11] and in assay [12] was “inactive” each time. Moreover, the Potency result in assay [13] is “inactive”.

For `Cc1cccc(C)c1NC(=O)CN1CCN(CCCC(c2ccc(F)cc2)c2ccc(F)cc2)CC1`, the Potency in assay [16] is 10.7 µM (active); in [17] it was 26.8 µM (active); in assay [2], 23.9 µM (active); in [3], 23.9 µM (active); in assay [4] it was 23.9 µM (active); in [5], 19 µM (active). The Potency in assay [7] is 23.9 µM (active); in [9] it was 21.3 µM (active); in [18], 10.7 µM (active); in assay [10], 10.7 µM (active). The Potency entry in [19], in [6], in [8], in [12] and in assay [14] was “inactive” throughout.

On to `CN(C)c1ccc(N=Nc2ccccc2C(=O)O)cc1`, for which the max response in [16] is 2%. In addition, the Potency result in assay [1], in assay [3], in assay [19], in [5], in assay [7] and in [8] was “inactive” each time. Further, the Potency result in [18], in [10], in assay [11], in [12], in [13] and in assay [14] was “inactive” throughout.

As to `O=C(Nc1ccc(Cl)c(Cl)c1)c1cc(Cl)cc(Cl)c1O`, the Potency in [16] was 4.9 µM (active); in assay [3] it was 9.77 µM (active); in assay [4], 8.71 µM (active); in assay [7], 11 µM (active); in assay [18] it was 4.9 µM (active). The Potency entry in [17], in assay [19], in assay [8], in assay [9], in assay [10] and in assay [13] was “inactive” in each case.

Take `Oc1ccc(-c2ccccc2)c(Cl)c1`: the Potency in assay [16] was 21.9 µM (active); in [3], 49 µM (active); in assay [7] it was 49 µM (active); in [18], 24.5 µM (active). In addition, the Potency result in assay [2], in assay [19], in assay [6], in assay [8], in assay [9] and in assay [12] was “inactive” in each case. The Potency result in assay [14] and in [15] was “inactive” in each case.

In the case of `COc1cc(C=C2CCC/C(=C\c3ccc(O)c(OC)c3)C2=O)ccc1O`, the Potency in assay [16] is 21.3 µM (active); in assay [2], 23.9 µM (active); in [3], 23.9 µM (active); in assay [7], 21.3 µM (active); in assay [18] it was 23.9 µM (active); in assay [10] it was 2.39 µM (active). For the same compound, the Potency entry in [1], in [5], in [6] and in [8] was “inactive” each time.

Regarding `CC(C)(C)c1cc(/C=C2\SC(=N)NC2=O)cc(C(C)(C)C)c1O`, the Potency was 49 µM (active) in assay [16]; 43.6 µM (active) in assay [17]; 43.6 µM (active) in [3]; 43.6 µM (active) in [4]; 43.6 µM (active) in assay [7]; 49 µM (active) in assay [18]. Also, the Potency entry in assay [19], in assay [6], in [8], in assay [12], in [14] and in [15] was “inactive” each time.

Turning to `S=C(SSSSSSC(=S)N1CCCCC1)N1CCCCC1`, the Potency in [16] is 0.192 µM (active). The cytotoxicity increase in assay [17] is -6.85% [at 15.8 µM]; in [7], 16.8% [at 15.8 µM]; in assay [8] it was -0.556% [at 15.8 µM]; in assay [13] it was -7.66% [at 15.8 µM]. For the same compound, the activity change, negative = cytotoxic in assay [2] is -24.5% [at 15.8 µM]. Moreover, the cytotoxicity in assay [3] was -0.0697% [at 15.8 µM]; in assay [6], -6.55% [at 15.8 µM]. Moreover, the figures for the activity change, negative = cytotoxicity in assay [19] and in assay [12] were -11.8% [at 15.8 µM] and -21.4% [at 15.8 µM], respectively. Besides, in [11], the activity change was 19.1% [at 15.8 µM, stronger effect = higher value]. Also, the viability change, negative = cytotoxic in assay [15] is -10.8% [at 19 µM].

Regarding `COc1cc(C(C)C)c2c(c1)S(=O)(=O)N(COc1cc(=O)n3cccc(OCCN4CCCCC4)c3n1)C2=O`, the activity change is 0.172% [at 15.8 µM, stronger effect = higher value] in assay [1] and 2.2% [at 15.8 µM, stronger effect = higher value] in assay [11]. Besides, the cytotoxicity increase in assay [17] is 19.8% [at 15.8 µM]; in assay [5], 5.59% [at 15.8 µM]; in assay [8] it was -6.14% [at 15.8 µM]; in assay [13], 14.9% [at 15.8 µM]. Further, the activity change, negative = cytotoxic in assay [2] is -2.94% [at 15.8 µM]; in assay [9], -16.4% [at 15.8 µM]. The activity change, negative = cytotoxicity in assay [19] is -4.74% [at 15.8 µM]; in [12], -4.58% [at 15.8 µM]; in assay [14], -4.33% [at 19 µM]. Moreover, the cytotoxicity in assay [6] is 2.15% [at 15.8 µM]. Besides, in assay [15], the viability change, negative = cytotoxic is -2.69% [at 19 µM].
